POLB inh: qHTS Assay for Inhibitors of DNA Polymerase Beta; P06746; Pol beta primer extension/strand displacement, fluorescence kinetic; Potency, µM (series often up to 114 µM), for inactives: at the top dose activity change, negative = inhibition, most hits filed as inhibitors; 1.3% of 340,000 active; AID 485314, 2010; also: potency is read from the fitted curve at half-maximal effect; % is scaled to controls: 0 for no effect and ±100 for the full control effect
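Preincubation: enzyme (10 nM) with compound, 15 min, RT. Reaction: substrate added to 50 nM final. Reads: 0 and 10 min. Analysis: normalized, Hill fit.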
POLH inh: qHTS for Inhibitors of Polymerase Eta. DNA polymerase eta (Homo sapiens), Q9Y253. recombinant Pol eta, fluorescent DNA replication assay. Potency, µM (highest dose often 114 µM), inactives show top-dose activity change, negative = inhibition, actives largely listed as inhibitors. 1.2% of 390,000 active; also: potency is read from the fitted curve at half-maximal effect; % is scaled to controls: 0 for no effect and ±100 for the full control effect
Target sequence (Q9Y253 whole entry, looked up): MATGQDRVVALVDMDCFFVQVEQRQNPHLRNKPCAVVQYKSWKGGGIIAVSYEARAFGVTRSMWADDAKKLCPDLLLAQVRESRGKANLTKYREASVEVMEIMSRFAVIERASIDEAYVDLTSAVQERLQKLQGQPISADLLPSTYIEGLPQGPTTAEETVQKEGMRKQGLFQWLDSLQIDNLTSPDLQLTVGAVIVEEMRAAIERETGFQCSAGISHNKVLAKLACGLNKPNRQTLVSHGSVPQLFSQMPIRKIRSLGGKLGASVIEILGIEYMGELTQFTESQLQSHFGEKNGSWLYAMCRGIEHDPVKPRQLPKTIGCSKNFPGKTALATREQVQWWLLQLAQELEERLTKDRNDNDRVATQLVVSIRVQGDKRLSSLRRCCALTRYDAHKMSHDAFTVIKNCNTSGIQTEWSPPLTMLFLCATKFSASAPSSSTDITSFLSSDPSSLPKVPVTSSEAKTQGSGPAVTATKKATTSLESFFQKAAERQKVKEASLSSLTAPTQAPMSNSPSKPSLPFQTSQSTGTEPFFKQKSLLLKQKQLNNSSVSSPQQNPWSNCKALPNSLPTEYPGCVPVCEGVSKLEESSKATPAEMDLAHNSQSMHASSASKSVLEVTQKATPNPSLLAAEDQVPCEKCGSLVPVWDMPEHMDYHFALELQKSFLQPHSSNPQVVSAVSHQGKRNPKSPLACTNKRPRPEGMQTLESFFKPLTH
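Pol eta at 10 nM preincubated with compounds 15 min at room temperature; reaction started with fluorescent substrate (50 nM final) and read kinetically at 0 and 10 min.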
Pol iota inh: qHTS for Inhibitors of Polymerase Iota; 1% of 390,000 active; AID 588590, 2011; Pol iota fluorescent replication assay, 10 min; Potency, µM (series often up to 115 µM), for the others: at the top dose activity, negative = inhibition, most hits filed as inhibitors; DNA polymerase iota (Homo sapiens), Q9UNA4; also: potency is read from the fitted curve at half-maximal effect
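Pol iota at 10 nM preincubated 15 min with compounds at room temperature; reaction started with fluorescent substrate, 50 nM final. Fluorescence read kinetically at 0 and 10 min; buffer-only wells as negative control.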
POLK inh: qHTS for Inhibitors of Polymerase Kappa; purified Pol kappa, fluorescent DNA synthesis assay, 10 min; Potency, µM (top dose mostly 107 µM), inactives show at the top dose activity, negative = inhibition, actives largely listed as inhibitors; 0.53% of 400,000 active; also: potency is read from the fitted curve at half-maximal effect; % is scaled to controls: 0 for no effect and ±100 for the full control effect
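10 nM Pol kappa was preincubated with compounds for 15 min at room temperature. Reaction started with 50 nM (final) substrate. Fluorescence read kinetically at 0 and 10 min.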
WRN inhibitor: qHTS for Inhibitors of WRN Helicase. Bifunctional 3'-5' exonuclease/ATP-dependent helicase WRN (Homo sapiens), Q14191. WRN helicase unwinding, fluorescent forked duplex, kinetic. Potency, µM (doses to about 114 µM), for inactives: at the top dose activity change, negative = inhibition, actives largely listed as inhibitors. 0.46% of 360,000 active; also: potency is read from the fitted curve at half-maximal effect; % is scaled to controls: 0 for no effect and ±100 for the full control effect; nearly all actives have a fitted effect of over 55% in size
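Screening of the MLSMR collection measured strand separation of a quenched forked DNA duplex (100 nM) by 20 nM WRN with 2 mM ATP, all final. Compounds were preincubated with enzyme 15 min at room temperature.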
PI5P4Ka inh: qHTS for Inhibitors of phosphatidylinositol 5-phosphate 4-kinase (PI5P4K). AID 652105, 2013. PI5P4Kalpha enzyme, ADP-Glo luminescence, 60 min; hits give low values. Phosphatidylinositol 5-phosphate 4-kinase type-2 alpha (Homo sapiens), P48426. 1.2% of 330,000 active. max response, %; active = max response of -50% or lower; inconclusive = between -30% and -50%; inactive = -30% or higher; also: value at the top dose of about 77 µM; % is scaled to controls: 0 for no effect and ±100 for the full control effect
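ADP-Glo luminescence end-point after a 60 min room-temperature kinase reaction. PI5P4Kalpha and substrate in HEPES pH 7.4 buffer with EGTA, 0.1% CHAPS and 5% DMSO; ATP at 5 microM final.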
* hit, by the source's call; ? = inconclusive; . = no result given; [ ] = remark or other dose. In the library only some 2.8% were active in any assay of this set; here they are far more common. Unless noted, calls follow the shape of the dose curve; as a rule, active = well fitted curve in the direction sought with a large enough effect; inconclusive = small, poorly fitted or top-dose-only effect, or another doubt; inactive = no such curve, though single readings can be large; an effect the other way counts as inactive or inconclusive.

SMILES	POLB inh	POLH inh	Pol iota inh	POLK inh	WRN inhibitor	PI5P4Ka inh
COCCN(Cc1cc2cc(C)ccc2n2nnnc12)C(=S)Nc1cccc(C)c1	6%	-7%	-14%	-18%	3%	-2
O=C1NN(c2cccc(Br)c2)C(=O)/C1=C\c1ccc(O)cc1	?	?	?	-3%	?	-51*
CCS(=O)(=O)N1CCc2cc(C(=O)N3CCN(c4ccccc4)CC3)ccc21	1%	0%	-5%	9%	.	.
COCOc1cc(O)c2c(=O)c(OCOC)c(-c3ccc(OCOC)c(OCOC)c3)oc2c1	.	?	?	79µM*	-12%	0
Cc1ccc2c(c1)NC(=O)c1cccnc1O2	1%	.	11%	-9%	.	.
CCOC(=O)/C(C)=C1\NC(C)(C)Cc2ccccc21	-3%	-2%	?	-2%	-3%	-66*
CS(=O)(=O)Nc1cccc(-c2ccc3ncnc(NCc4cccs4)c3c2)c1	.	.	.	2%[60.1 µM]	.	.
COc1ccc(NC(=O)Cc2ccc(Cl)c(Cl)c2)cn1	8%	-4%	-10%	-13%	5%	-2
CCOC(=O)C1=C(C)N=C2c3ccccc3C(=O)C2C1c1ccc(Cl)cc1 (stereo unspecified)	9%	-11%	12%	-18%	-21%	.
O=C1C(=Cc2ccccc2O)SC(=S)N1CCCN1CCOCC1	.	-16%	.	.	-4%	-69*
CC12CCC(=O)N1C(C(=O)Nc1ccc(SC(F)F)cc1)CS2 (stereo unspecified)	.	-16%	6%	9%	-2%	0
CC(/C=C/c1ccc(C)o1)=C\C(=O)O	39%	1%	-20%	-2%	3%	-5
CC1Cc2ccccc2N1C(=O)CN1CCC(n2nnc3cc(C(F)(F)F)ccc32)CC1 (stereo unspecified)	-1%	-19%	2%	-17%	0%	2
CCSc1ncc(Cl)c(C(=O)N(Cc2ccc(N(C)C)cc2)C2CCS(=O)(=O)C2)n1 (stereo unspecified)	-11%	-5%	5%	-13%	-19%	2
O=Nc1ccc(NOC(=O)c2ccccc2Br)cc1	79µM*	6%	120%	-14%	10%	0
CCOC(=O)c1ccccc1S(=O)(=O)N1CCN(c2nc(-c3cccs3)nc3ccccc23)CC1	.	.	-2%	-5%	.	.
[O][C@H]1[C@@H](O)[C@@H](CO)O[C@@H](O[C@@H]2[C@@H]3OC[C@H]2O[C@H](O[C@@H]2[C@@H](O)[C@H](C[C@@H]4[C@@H]5OC[C@H]4O[CH][C@@H]5O)O[C@H](CO)[C@@H]2OS(=O)(=O)O)[C@@H]3OS(=O)(=O)O)[C@@H]1O	.	.	.	32µM*	.	.
CS(=O)(=O)N(CC(=O)Nc1ccc(S(=O)(=O)N2CCCC2)cc1)c1ccccc1	31%	-7%	22%	-7%	-5%	-17
O=C(O)/C(=C\c1ccc(Cl)cc1)c1ccc(S(=O)(=O)N2CCCC2)s1	.	?	-15%	?	-16%	1
O=C(NC(=S)Nc1ccc(NC(=O)c2cccs2)cc1)c1cc2ccccc2o1	13µM*	?	3%	-15%	-23%	2
CC(C)C(NC(=O)OCc1ccccc1)C(=O)OCC(=O)NC1CC1 (stereo unspecified)	-9%	-20%	25%	1%	4%	3
COc1ccc(NC(C)=O)cc1S(=O)(=O)N1CCN(Cc2cccs2)CC1	.	25µM*	?	-42%	-12%	-1
N#Cc1cccc(NC(=O)c2cc3c(s2)-c2ccc(Cl)cc2SC3)c1	2%	-5%	?	-10%	.	.
CCNC(=O)C1(C)CCN(C(=O)c2c(F)cccc2F)C1 (stereo unspecified)	.	.	.	.	3%	0
C#CCOCCOCCOCCNc1nc(N2CCOCC2)nc(N2CCN(C(=O)CCCCCCCCCCNC(=O)[C@H](CO)n3cc(CCCCCN)nn3)CC2)n1	.	-11%	-9%	19%	3%	-19
SMILES	POLB inh	POLH inh	Pol iota inh	POLK inh	WRN inhibitor	PI5P4Ka inh
Cc1ccc(-c2nc(SCC(=O)N(C)c3c(N)n(Cc4ccccc4)c(=O)[nH]c3=O)n[nH]2)cc1	89µM*	-23%	31%	-3%	-1%	0
O=C(O[C@@H]1Cc2c(O)cc(O)cc2OC1c1ccc(O)c(O)c1)c1cc(O)c(O)c(O)c1 (stereo partly specified)	.	.	.	0.18µM*	.	.
Cn1c(=O)c2c(ncn2CC(=O)OCC(=O)c2ccc(Br)cc2)n(C)c1=O	.	-10%	.	.	-3%	-57*
C=C(C)C1CC=C(C)/C(=N/NC(=O)CNc2ccc(OCC)cc2)C1 (stereo unspecified)	-2%	-3%	89µM*	0%	-6%	8
O=C(N/N=C/c1ccc(OC(=O)c2cccs2)cc1)c1ccc(F)cc1	18µM*	?	9%	-17%	-7%	-1
O=C(Nc1nnc(C23CC4CC(CC(C4)C2)C3)s1)c1ccc(N2C(=O)CCC2=O)cc1	10µM*	?	?	-41%	-15%[57.1 µM]	-19
C=CCn1c(C)cc(C(=O)COC(=O)c2ccc3c(c2)NC(=O)CS3)c1C	40µM*	?	?	?	-5%[11.6 µM]	?
O=C(Nc1cccc(-c2cscn2)c1)C1CCN(Cc2ccc(CO)o2)CC1	16%	2%	50µM*	?	-13%[11.6 µM]	-6
COc1ccc(-n2nc3c(N4CCCC(C(=O)NCCc5ccc(C)cc5)C4)nnc(C)c3c2C)cc1 (stereo unspecified)	16%	-24%	34%	6%	.	.
COc1ccc(C2C(C(=O)Nc3ccccc3)=C(C)Nc3nc(-c4ccccc4Cl)nn32)cc1OC (stereo unspecified)	5%	-19%	11%	0%	.	.
CC(C)(C)N1C(=O)c2ccccc2NC(=O)C1C(=O)NCc1ccco1 (stereo unspecified)	.	.	.	.	-2%	-2
N=C1CCC(=N)c2c1c(O)c1ccccc1c2O	40µM*	13µM*	22µM*	22µM*	32µM*	-72*
COc1cc(CN2C(=O)C(C)ON=C2c2cccs2)cc(OC)c1 (stereo unspecified)	.	.	.	.	-3%[57.1 µM]	6
CCOc1cc(-c2nc(-c3ccc(-c4ccc(OC)cc4)nc3OC)no2)cc(OCC)c1OCC	2%	-14%	25%	0%	.	.
Oc1cccc(/C=N/c2c(-c3ccco3)nc3ccccn23)c1	1%	-14%	25µM*	-11%	-16%[57.1 µM]	.
CN(C)c1nc(=NCc2cccs2)ss1	.	1%	12%	-2%	22µM*	-1
CCOC(=O)C1=C(C)N=c2s/c(=C\c3ccc(OCC(=O)O)cc3)c(=O)n2C1c1ccccc1OC (stereo unspecified)	13%	40µM*	17%	-6%	-3%	-10
COc1ccc(-n2nc(C(=O)NCC(=O)Nc3cccc(Cl)c3)c3ccccc3c2=O)cc1OC	25µM*	?	48%	3%	-3%	2

Compound activity: PubChem BioAssay, National Center for Advancing Translational Sciences (NCATS)
